Screens as filed in PubChem BioAssay.
This excerpt belongs to a sample that is enriched for hits.
ROS inducer: cancer cell ROS induction; U2OS ROS induction, H2DCF-DA fluorescence; ROS induction (% of piperlongumine), % at 10 µM; 46,000 compounds, 2% hits; AID 624156; in the data active = ROS induction above about 79%, passing the limit was not always enough; inconclusive = no clear call, values can overlap the other calls;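 also: 0% = DMSO vehicle median and 100% = reference compound median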
NOMO-1 viab: STK33 inhibitor candidate reducing NOMO-1 cell viability | NOMO-1 AML viability, CellTiter-Glo luminescence, 72 h | inhibition, % (no concentration beside the values) | 37,000 compounds, 7.5% hits | AID 2330; in the data active = inhibition above about 80%; inconclusive = no clear call, values can overlap the other calls
Active calls of the source: *; ? = inconclusive; . = not tested or not shown; ! = not active in a repeat.

SMILES	ROS inducer	NOMO-1 viab
N#Cc1c(-c2ccco2)cc(-c2ccccc2)nc1SCCN1C(=O)c2ccccc2C1=O	-3	.
Cc1ccc(-c2cc(C(F)F)n3ncc(C(=O)NCc4ccco4)c3n2)cc1	111*	25
C[C@@H]1CN([C@H](C)CO)C(=O)Cc2cc(NC(=O)Cn3cnnn3)ccc2O[C@H]1CN(C)C(=O)Nc1ccccc1	-5	-7
C[C@H](CO)N1C[C@H](C)[C@@H](CN(C)Cc2ccc(-c3ccccc3)cc2)Oc2ccc(NC(=O)Cc3ccccc3)cc2C1=O	274*	19
O=C(N/N=C/c1cc(I)cc(I)c1O)c1ccccc1O	-26	.
Cc1cc(Cl)c(S(=O)(=O)N2CCc3ccccc32)cc1OCC(N)=O	.	28
COc1ccc(CN(C)C[C@@H]2Oc3ccc(NS(=O)(=O)c4ccc(F)cc4)cc3CC(=O)N([C@H](C)CO)C[C@H]2C)cc1	43	17
O=C(Nc1cccc(C(F)(F)F)c1)N1CCN(Cc2ccccc2)CC1	-8	.
CCC(=O)Nc1ccc2c(c1)N(CC)C(C)(C)CC2C (stereo not drawn)	11	99*
CN1CCC(N(C)Cc2ccc(-c3ccccc3[N+](=O)[O-])o2)CC1	2	7
O=C(NO)c1ccc(C(=O)N/N=C/c2ccc([N+](=O)[O-])s2)cc1	-19	.
COc1ccc2c(c1)CCC(=O)C2	-11	3
CCOC(=O)CN(C1=NS(=O)(=O)c2ccccc21)c1ccccc1	4	.
COc1ccc(S(=O)(=O)Nc2ccc3c(c2)CC(=O)N([C@H](C)CO)C[C@@H](C)[C@H](CN(C)Cc2ccc(C(F)(F)F)cc2)O3)cc1	14	?
Nc1c2c(nc3ccccc13)CCCC2	2	12
C=CCC1C(=O)N(S(=O)(=O)c2ccc(Cl)cc2)N=C1CCC (stereo not drawn)	25	110*
C[C@H](CO)N1C[C@H](C)[C@H](CN(C)Cc2ccc(C(=O)O)cc2)Oc2ccc(NC(=O)Nc3ccc(C(F)(F)F)cc3)cc2CC1=O	-5	18
CNC[C@H]1Oc2c(NS(=O)(=O)c3cn(C)cn3)cccc2C(=O)N([C@H](C)CO)C[C@@H]1C	-7	7
C[C@@H]1CN([C@H](C)CO)C(=O)c2cccc(NC(=O)C3CC3)c2O[C@H]1CN(C)Cc1ccc(C(=O)O)cc1	-2	8
CC(C(=O)N1CCCCC1)n1c2ccccc2c2cnn(C)c(=O)c21 (stereo not drawn)	-11	.
COc1ccc(S(=O)(=O)Nc2ccc3c(c2)CC(=O)N([C@H](C)CO)C[C@@H](C)[C@H](CN(C)Cc2ccc(Oc4ccccc4)cc2)O3)cc1	72	124*
C[C@H]1CN([C@@H](C)CO)C(=O)c2cc(NC(=O)Cc3ccccc3)ccc2O[C@@H]1CN(C)Cc1ccc(-c2ccccc2)cc1	177*	21
C[C@H](CO)N1C[C@H](C)[C@@H](CN(C)Cc2ccc(-c3ccccc3)cc2)Oc2c(NC(=O)CCCCCC(=O)Nc3ccccc3N)cccc2C1=O	117*	125*
O=C(CN1C(=O)C2C3C=CC(C4CC34)C2C1=O)Oc1ccccc1C(=O)Oc1ccccc1 (stereo not drawn)	3	6
C[C@H]1CN([C@@H](C)CO)C(=O)c2cccc(NS(=O)(=O)c3ccc(Cl)cc3)c2O[C@H]1CN(C)Cc1ccc(Oc2ccccc2)cc1	12	?
SMILES	ROS inducer	NOMO-1 viab
COc1ccc(NC(=O)Nc2ccc3c(c2)CC(=O)N([C@@H](C)CO)C[C@H](C)[C@@H](CN(C)Cc2ccc(C(F)(F)F)cc2)O3)cc1	14	51
C[C@@H]1CN([C@H](C)CO)C(=O)c2cccc(NC(=O)Nc3ccc(C(F)(F)F)cc3)c2O[C@@H]1CN(C)Cc1ccc(C(F)(F)F)cc1	11	111*
C[C@@H]1CN([C@@H](C)CO)C(=O)c2cccc(NS(=O)(=O)c3ccc(Cl)cc3)c2O[C@@H]1CN(C)Cc1ccc(C(=O)Nc2ccccc2N)cc1	37	128*
Cc1ccc(Cn2nc(C)cc2C(=O)Sc2ccccc2)cc1	64	92*
Cc1ccc2nc(-c3cccc(NC(=O)C4CCCCC4)c3)oc2c1	13	.
Cc1cc(Cl)ccc1N(CC(=O)Nc1cc(Cl)cc(Cl)c1)S(C)(=O)=O	0	90*
C[C@@H]1CN([C@@H](C)CO)C(=O)c2cc(NC(=O)Cc3cn(C)c4ccccc34)ccc2O[C@@H]1CN(C)C(=O)Nc1cccc2ccccc12	4	125*
Cc1noc(C)c1NC(=O)N(C)C[C@@H]1Oc2c(NS(=O)(=O)c3ccc(Cl)cc3)cccc2C(=O)N([C@@H](C)CO)C[C@@H]1C	-11	-12
Fc1cc(F)c(NC(=S)N2CCOCC2)c(F)c1	-7	-17
COc1ccc(S(=O)(=O)N(C)C[C@H]2Oc3c(NS(=O)(=O)c4ccc(Cl)cc4)cccc3C(=O)N([C@H](C)CO)C[C@@H]2C)cc1	-5	-5
Cc1cc(C(=O)Nc2cccc3c2O[C@H](CN(C)S(=O)(=O)c2cccs2)[C@@H](C)CN([C@@H](C)CO)C3=O)n(C)n1	0	-5
COC(=O)c1ccc(NC(=O)CN(c2ccc(Cl)cc2C)S(C)(=O)=O)cc1	-1	5
CSc1ccc2nnc(-c3ccc(F)cc3)n2n1	-6	.
C[C@@H]1CN([C@@H](C)CO)C(=O)c2cc(NC(=O)Cc3cn(C)c4ccccc34)ccc2O[C@@H]1CN(C)Cc1ccc(-c2ccccc2)cc1	18	113*
Cc1ccc(CSc2nc3ccc(C(=O)NCCN4CCCC4)cc3n2C)cc1	4	.
C[C@H]1CN([C@@H](C)CO)C(=O)c2cc(NC(=O)Nc3cccc4ccccc34)ccc2O[C@@H]1CN(C)C(=O)Nc1ccccc1	-11	17
CC(C)=CCC[C@@H](C)C/C=N/NC(=O)CCCCCC(=O)O	-14	.
C[C@H]1CN([C@@H](C)CO)C(=O)c2cccc(NC(=O)Nc3ccc(C(F)(F)F)cc3)c2O[C@H]1CN(C)Cc1ccc(C(F)(F)F)cc1	2	114*
COc1ccc(NC(=O)Nc2ccc3c(c2)CC(=O)N([C@H](C)CO)C[C@@H](C)[C@H](CN(C)Cc2ccc(C(F)(F)F)cc2)O3)cc1	11	113*
CCOC(=O)c1cnc2c(c(C)nn2C)c1Sc1nnc(SC)s1	?	125*
C[C@@H]1CN([C@@H](C)CO)C(=O)c2cc(NC(=O)Nc3ccccc3)ccc2O[C@H]1CN(C)Cc1ccncc1	0	25
CNC[C@@H]1Oc2c(NC(=O)C3CCCCC3)cccc2C(=O)N([C@@H](C)CO)C[C@H]1C	5	9
COc1ccc(NC(=O)CSc2cn(Cc3ccc(Cl)cc3)c3ccccc23)cc1	6	.
C[C@@H]1CN([C@H](C)CO)C(=O)Cc2cc(NC(=O)Nc3ccc(C(F)(F)F)cc3)ccc2O[C@H]1CN(C)Cc1ccc2c(c1)OCO2	3	-13
O=C(/C=C/c1ccccc1)c1ccc(O)cc1	53	105*
SMILES	ROS inducer	NOMO-1 viab
C[C@H]1CN([C@@H](C)CO)C(=O)c2cc(NC(=O)Cc3cn(C)c4ccccc34)ccc2O[C@H]1CN(C)Cc1ccc2c(c1)OCO2	-10	73
COc1ccc(NC(=O)N(C)C[C@@H]2Oc3c(NC(=O)C4CC4)cccc3C(=O)N([C@@H](C)CO)C[C@H]2C)cc1	87*	-8
COC(=O)C(CC(C)C)NS(=O)(=O)c1ccc(-c2nnc(SC)n2C)s1 (stereo not drawn)	1	119*
CC1=N/C(=C\c2sccc2C)C(=O)O1	94*	?
C[C@H]1CN([C@@H](C)CO)C(=O)c2cc(NC(=O)Nc3cccc4ccccc34)ccc2O[C@@H]1CN(C)Cc1ccc(Oc2ccccc2)cc1	29	121*
O=C(O)CCS(=O)(=O)c1nc(-c2ccccc2)cc(C(F)(F)F)n1	1	23
COc1ccc(OC)c(NC(=O)C2=C(C)NC(=S)NC2c2ccc(OC)cc2OC)c1 (stereo not drawn)	?	38
